Compound activity: PubChem, Center for Chemical Genomics, University of Michigan
Only a selection was taken, and hits are over-represented in it overall.
Dicer inh: human Dicer pre-microRNA cleavage inhibition. Q9UPY3. cat-ELCCA pre-miR-21 Dicer processing, chemiluminescence; active compounds read high. z-score at 25 µM. actives 6% (n = 47,000). AID 1347074; in the data active = z-score above about 3, passing the limit was not always enough;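 note: plate controls were vehicle for no effect and no enzyme for full effect; higher signal means more uncleaved substrate so more Dicer inhibition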
* hit, by the source's call; ! = not confirmed by another sample.

SMILES	Dicer inh
CCOC(=O)N(/N=C/c1sc2ccccc2c1C)SC(Cl)(Cl)Cl	-1.2
Nc1nonc1-c1nc2ccccc2n1Cc1ccc(-c2nn[nH]n2)cc1	1.3
O=C(c1ccncc1)N1CCN(Cc2ccc3c(c2)OCO3)CC1	0.43
CSC1=C(C#N)C(=O)NC(c2c(Cl)cccc2Cl)S1 (configuration not stated)	-0.3
COC(=O)C(CCSC)NC(=O)c1cc2c(n(-c3ccccc3)c1=O)CCCC2=O (configuration not stated)	2.1
CC1CCN(C(=O)c2nn3c(c2Cl)NC(c2ccco2)CC3C(F)(F)F)CC1 (configuration not stated)	4*
Cc1nc(C)c(-c2csc(Nc3ccc(N(C)C)cc3)n2)s1	4.1*
CCCSc1nnc2c(n1)OC(C)N(C(C)=O)c1ccccc1-2 (configuration not stated)	-0.69
CCOC(=O)C1=NOC2C(=O)N(c3ccc(Cl)cc3)C(=O)C12 (configuration not stated)	3.7*
CCOc1ccc2noc3c2c1C(=O)c1ccccc1-3	-0.35
Nc1nc(/C=C/c2ccccc2)nc(-c2ccccc2O)n1	-0.1
N#C/C(=C\Nc1ccc(Cl)cn1)S(=O)(=O)c1ccccn1	-2.1
CC(C)OC(=O)Cn1cnc([N+](=O)[O-])n1	-0.76
COc1ccc(Oc2ccc(C(F)(F)F)c(NC(=O)C3CCC3C(=O)O)c2)cc1 (configuration not stated)	0.06
Cc1ccc(S(=O)(=O)NNC(=S)Nc2ccccc2)cc1	0.06
Clc1ccc(-c2cn3cc(Cc4ccccc4)sc3n2)cc1	2.4
COc1ccc(Oc2c(C(F)(F)F)oc3cc(OCC(=O)NC4CCCCC4)ccc3c2=O)cc1	0.45
Cc1ccccc1-c1nc2c3c4c(sc3ncn2n1)CCCC4	0.26
CCOC(=O)C(C#N)c1c([N+](=O)[O-])c(=O)n(-c2ccccc2)c2ccccc12 (configuration not stated)	-1.6
Brc1cccc(CN2CCN(Cc3ccncc3)CC2)c1	2.8
CC(C)(C)c1csc(NNC(=O)c2ccc(Cl)cc2)n1	13
CC(=O)OC(C(=O)O)C(OC(C)=O)C(=O)Nc1ccc(Cl)cc1 (configuration not stated)	3.1*
Cc1ccc(S(=O)(=O)N/N=C/C(=O)O)cc1	-1
CCOC(=O)c1sc(NC(=O)COC(=O)CN2C(=O)C(=O)c3ccccc32)nc1C	-0.61
CCC(C)NC(=O)c1c(OC)ccc([N+](=O)[O-])c1OC (configuration not stated)	-0.14
SMILES	Dicer inh
N#Cc1cc(NC(=O)c2ccc(Cl)cc2)c(=O)n2c1sc1ccccc12	0.32
O=C(COc1ccccc1)NC1CCSC1=O (configuration not stated)	3.4*
Cc1ccc(-c2cc(O)cc3sc(=O)oc23)cc1	8.1*
CC1=C(C(=O)OCC(C)C)C(c2ccc(N(C)C)cc2)C2=C(CC(c3ccccc3)CC2=O)N1 (configuration not stated)	3.6*
N#C/C(=N\OS(=O)(=O)c1ccc(Cl)cc1)S(=O)(=O)c1cccs1	-0.56
S=C(Nc1ccc(Cl)c(Cl)c1)Nc1cc(-c2cccs2)[nH]n1	-0.42
O=c1cc(CSc2ccc(Cl)cc2)nc2nc[nH]n12	4.4*
COc1cc2c(cc1OC)C(=O)N(Cc1c(Cl)cccc1Cl)CC2	-0.66
CCCCCOc1ccc2c(C)cc(=O)oc2c1	-0.33
CCOC(=O)CNC(=O)c1ccc(Cl)cc1	-0.21
CCN1C(=O)C(O)(CC(=O)c2c(C)cc(C)cc2C)c2ccccc21 (configuration not stated)	3.5*
COc1cc(OC)c([N+](=O)[O-])c(OC)c1	-1.4
CSC1=N/C(=C\c2c(C)nn(-c3ccccc3)c2Cl)C(=O)S1	0.63
CC(=O)NNC(=S)Nc1cccc(F)c1	-1.2
O=C(c1cc2n(n1)C(C(F)(F)F)CC(c1ccc(Cl)cc1)N2)N1CCCC1 (configuration not stated)	1.7
CC(=O)OC1CC2C(=C3CCC(O)CC31C)CCC1(C)C(C(C)CCCC(C)C)CCC21 (configuration not stated)	0.56
CC(C)(C)NC(=O)c1cc2n(n1)C(C(F)(F)F)CC(c1ccco1)N2 (configuration not stated)	-0.06
CCOC(=O)NC(=S)c1ccc(OC)cc1	0.26
N#C/C(=N\Nc1ccc(F)cc1)C(=O)c1ccccc1Cl	0.3
COC(=O)Cc1cc(=O)n2[nH]c(C(F)(F)F)c(-c3ccc(Br)cc3)c2n1	2.5
CC(C)CCSc1nnc2[nH]c(=O)cc(N)n12	3.4*
Cc1ccc(S(=O)(=O)NC2=NCN(Cc3ccco3)CN2)cc1	0.9
COC(=O)C1=C(C)NC2=C(C(=O)CC(c3ccccc3)C2)C1c1ccccc1F (configuration not stated)	8
NC(N)=N/N=C/c1ccc(Cl)cc1Cl	4.5*!
CCCNC(=O)Cn1cnc2c1c(=O)n(C)c(=O)n2C	-0.92
CCN(CC)CCn1c(NCc2ccncc2)nc2ccccc21	2.7
CC(C)(C)SCCNc1nc(Oc2ccc(Cl)cc2)nc(Oc2ccc(Cl)cc2)n1	0.58
O=c1[nH]c(CN2CCCCC2)nc2c1oc1ccccc12	-0.24
CCn1c(/C=C/c2c[nH]c3ccccc23)nc2ccccc2c1=O	3*
